From the supplement of paper PMC11732987, “Enantioselective OTUD7B fragment discovery through chemoproteomics screening and high-throughput optimisation” (Communications Chemistry, 2025)

Tests used:
Test in all cases: log2 ratio of Biotin-Ahx-Ub-VS probe labelling (fragment/DMSO); higher = less target engagement (more negative = stronger competition), active = hit call of the paper (q ≤ 0.05, log2 ratio ≤ -1)
Conditions in all cases: compound concentration: 200 uM; treatment time: 3 h
[1] = target: UniProt O00507
Chain of UniProt O00507 (O00507 whole entry, the tested form may be a part): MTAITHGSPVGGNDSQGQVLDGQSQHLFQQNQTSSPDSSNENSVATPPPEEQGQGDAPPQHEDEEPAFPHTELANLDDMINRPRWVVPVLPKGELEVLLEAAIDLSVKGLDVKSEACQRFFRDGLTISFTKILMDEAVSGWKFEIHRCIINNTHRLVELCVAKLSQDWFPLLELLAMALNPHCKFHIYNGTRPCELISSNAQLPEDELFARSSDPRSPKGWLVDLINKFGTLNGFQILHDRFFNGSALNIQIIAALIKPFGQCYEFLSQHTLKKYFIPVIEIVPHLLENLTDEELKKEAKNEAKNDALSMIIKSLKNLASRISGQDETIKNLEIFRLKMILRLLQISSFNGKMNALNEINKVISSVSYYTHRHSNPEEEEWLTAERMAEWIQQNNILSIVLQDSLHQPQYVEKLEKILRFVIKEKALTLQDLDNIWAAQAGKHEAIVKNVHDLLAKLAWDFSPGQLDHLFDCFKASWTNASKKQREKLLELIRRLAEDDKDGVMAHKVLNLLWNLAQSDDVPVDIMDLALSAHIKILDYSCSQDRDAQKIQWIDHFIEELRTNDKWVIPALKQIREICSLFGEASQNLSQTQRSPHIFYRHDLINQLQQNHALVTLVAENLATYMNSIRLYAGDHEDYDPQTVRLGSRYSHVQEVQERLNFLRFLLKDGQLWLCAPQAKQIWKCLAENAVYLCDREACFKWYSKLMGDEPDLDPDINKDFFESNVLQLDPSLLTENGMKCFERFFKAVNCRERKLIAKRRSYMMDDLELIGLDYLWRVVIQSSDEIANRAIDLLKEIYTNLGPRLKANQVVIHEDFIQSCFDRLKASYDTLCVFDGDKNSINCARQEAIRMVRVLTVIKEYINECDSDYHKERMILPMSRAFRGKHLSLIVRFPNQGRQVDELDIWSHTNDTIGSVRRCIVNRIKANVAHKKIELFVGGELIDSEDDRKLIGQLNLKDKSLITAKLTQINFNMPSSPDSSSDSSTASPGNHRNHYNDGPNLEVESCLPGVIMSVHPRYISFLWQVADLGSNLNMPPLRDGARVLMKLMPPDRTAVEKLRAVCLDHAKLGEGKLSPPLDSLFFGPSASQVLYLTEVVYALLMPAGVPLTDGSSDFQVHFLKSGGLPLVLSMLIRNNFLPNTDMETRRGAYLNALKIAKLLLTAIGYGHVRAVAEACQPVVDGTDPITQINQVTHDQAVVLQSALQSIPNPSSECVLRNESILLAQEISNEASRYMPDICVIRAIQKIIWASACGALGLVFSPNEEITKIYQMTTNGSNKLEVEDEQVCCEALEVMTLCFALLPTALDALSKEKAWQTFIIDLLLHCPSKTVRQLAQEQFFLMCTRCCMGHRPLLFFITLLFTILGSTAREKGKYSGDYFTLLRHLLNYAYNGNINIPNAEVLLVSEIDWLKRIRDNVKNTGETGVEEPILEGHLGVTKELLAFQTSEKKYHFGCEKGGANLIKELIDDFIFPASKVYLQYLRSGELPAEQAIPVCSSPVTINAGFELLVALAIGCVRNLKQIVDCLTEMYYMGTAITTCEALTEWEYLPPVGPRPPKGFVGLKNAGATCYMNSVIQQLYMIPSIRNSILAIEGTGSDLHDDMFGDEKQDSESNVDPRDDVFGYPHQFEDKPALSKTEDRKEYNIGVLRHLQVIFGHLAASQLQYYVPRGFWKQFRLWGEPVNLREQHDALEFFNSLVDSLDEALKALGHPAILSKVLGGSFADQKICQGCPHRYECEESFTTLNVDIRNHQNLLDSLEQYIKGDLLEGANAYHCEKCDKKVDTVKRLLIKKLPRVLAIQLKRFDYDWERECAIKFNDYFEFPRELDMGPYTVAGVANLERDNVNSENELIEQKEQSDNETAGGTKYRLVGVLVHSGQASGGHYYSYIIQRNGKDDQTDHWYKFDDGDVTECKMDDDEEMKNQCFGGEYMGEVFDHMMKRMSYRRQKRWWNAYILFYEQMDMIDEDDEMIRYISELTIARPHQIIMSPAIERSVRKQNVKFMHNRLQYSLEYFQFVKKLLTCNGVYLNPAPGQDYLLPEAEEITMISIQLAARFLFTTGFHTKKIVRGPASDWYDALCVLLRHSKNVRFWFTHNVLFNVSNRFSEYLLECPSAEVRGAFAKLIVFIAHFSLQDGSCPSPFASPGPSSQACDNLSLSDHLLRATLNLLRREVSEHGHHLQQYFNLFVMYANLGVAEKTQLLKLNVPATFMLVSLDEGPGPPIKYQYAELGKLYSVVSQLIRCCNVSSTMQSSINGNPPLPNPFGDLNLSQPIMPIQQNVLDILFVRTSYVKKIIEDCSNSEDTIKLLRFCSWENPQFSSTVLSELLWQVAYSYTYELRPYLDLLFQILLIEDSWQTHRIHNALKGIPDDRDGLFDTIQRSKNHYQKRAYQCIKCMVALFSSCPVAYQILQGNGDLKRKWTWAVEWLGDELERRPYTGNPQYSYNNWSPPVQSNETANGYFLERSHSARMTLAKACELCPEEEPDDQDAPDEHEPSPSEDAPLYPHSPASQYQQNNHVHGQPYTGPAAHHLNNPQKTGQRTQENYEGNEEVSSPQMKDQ
Procedure, shortened: (§1)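 The table lists average log2 ratios of fragment over vehicle, from an unpaired t-test on global-median-normalised Spectronaut label-free quantities. Proteins with ≥2 unique peptides were used. Samples were HEK293T lysate (495 µg) treated in triplicate with fragment at 200 µM or vehicle for 3 h, then with Biotin-Ahx-Ub-VS (0.5 µM final) for 1 h, with labelled DUBs NeutrAvidin-enriched and run by diaPASEF LC-MS/MS.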

[2] = target: UniProt P51784
Chain of UniProt P51784 (P51784 whole entry): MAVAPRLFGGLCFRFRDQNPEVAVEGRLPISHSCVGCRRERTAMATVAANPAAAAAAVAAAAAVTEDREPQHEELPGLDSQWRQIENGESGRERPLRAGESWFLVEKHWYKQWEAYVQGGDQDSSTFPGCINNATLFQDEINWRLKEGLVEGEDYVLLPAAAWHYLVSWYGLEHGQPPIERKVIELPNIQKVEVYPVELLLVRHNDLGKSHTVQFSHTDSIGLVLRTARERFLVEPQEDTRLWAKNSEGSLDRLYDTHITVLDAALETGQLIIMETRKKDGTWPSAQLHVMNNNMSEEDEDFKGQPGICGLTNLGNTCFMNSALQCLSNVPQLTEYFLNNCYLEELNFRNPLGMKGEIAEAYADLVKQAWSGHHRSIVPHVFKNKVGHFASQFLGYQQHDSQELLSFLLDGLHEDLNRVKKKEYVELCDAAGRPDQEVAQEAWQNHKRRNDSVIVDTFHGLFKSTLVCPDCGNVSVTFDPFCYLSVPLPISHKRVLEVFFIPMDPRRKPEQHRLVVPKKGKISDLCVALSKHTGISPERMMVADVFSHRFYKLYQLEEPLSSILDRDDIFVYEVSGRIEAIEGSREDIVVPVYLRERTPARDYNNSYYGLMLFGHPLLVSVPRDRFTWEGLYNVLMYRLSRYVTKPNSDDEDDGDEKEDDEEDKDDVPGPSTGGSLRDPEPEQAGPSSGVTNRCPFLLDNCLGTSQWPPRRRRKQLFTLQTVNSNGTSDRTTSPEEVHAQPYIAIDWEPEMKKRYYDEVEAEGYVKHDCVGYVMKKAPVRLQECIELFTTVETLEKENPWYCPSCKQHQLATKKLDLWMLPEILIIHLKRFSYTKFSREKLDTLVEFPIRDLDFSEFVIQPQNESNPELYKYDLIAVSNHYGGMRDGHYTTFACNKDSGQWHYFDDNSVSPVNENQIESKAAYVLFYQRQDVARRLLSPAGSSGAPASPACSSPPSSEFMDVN
Procedure, shortened: as §1

[3] = target: T1, UniProt Q5T2D3
T1 sequence (whole entry): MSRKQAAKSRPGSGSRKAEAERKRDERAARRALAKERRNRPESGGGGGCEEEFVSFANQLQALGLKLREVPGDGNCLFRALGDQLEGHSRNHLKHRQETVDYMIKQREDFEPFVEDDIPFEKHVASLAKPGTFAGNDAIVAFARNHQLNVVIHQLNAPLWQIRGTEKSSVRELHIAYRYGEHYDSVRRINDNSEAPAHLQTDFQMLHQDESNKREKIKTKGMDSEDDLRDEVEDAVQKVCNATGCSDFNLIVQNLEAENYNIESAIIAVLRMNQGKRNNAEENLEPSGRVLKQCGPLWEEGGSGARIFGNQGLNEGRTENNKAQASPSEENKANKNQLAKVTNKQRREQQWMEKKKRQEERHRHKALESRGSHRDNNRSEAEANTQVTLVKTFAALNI
Procedure, shortened: as §1

[4] = target: T2, UniProt Q8TE49
T2 sequence (whole entry): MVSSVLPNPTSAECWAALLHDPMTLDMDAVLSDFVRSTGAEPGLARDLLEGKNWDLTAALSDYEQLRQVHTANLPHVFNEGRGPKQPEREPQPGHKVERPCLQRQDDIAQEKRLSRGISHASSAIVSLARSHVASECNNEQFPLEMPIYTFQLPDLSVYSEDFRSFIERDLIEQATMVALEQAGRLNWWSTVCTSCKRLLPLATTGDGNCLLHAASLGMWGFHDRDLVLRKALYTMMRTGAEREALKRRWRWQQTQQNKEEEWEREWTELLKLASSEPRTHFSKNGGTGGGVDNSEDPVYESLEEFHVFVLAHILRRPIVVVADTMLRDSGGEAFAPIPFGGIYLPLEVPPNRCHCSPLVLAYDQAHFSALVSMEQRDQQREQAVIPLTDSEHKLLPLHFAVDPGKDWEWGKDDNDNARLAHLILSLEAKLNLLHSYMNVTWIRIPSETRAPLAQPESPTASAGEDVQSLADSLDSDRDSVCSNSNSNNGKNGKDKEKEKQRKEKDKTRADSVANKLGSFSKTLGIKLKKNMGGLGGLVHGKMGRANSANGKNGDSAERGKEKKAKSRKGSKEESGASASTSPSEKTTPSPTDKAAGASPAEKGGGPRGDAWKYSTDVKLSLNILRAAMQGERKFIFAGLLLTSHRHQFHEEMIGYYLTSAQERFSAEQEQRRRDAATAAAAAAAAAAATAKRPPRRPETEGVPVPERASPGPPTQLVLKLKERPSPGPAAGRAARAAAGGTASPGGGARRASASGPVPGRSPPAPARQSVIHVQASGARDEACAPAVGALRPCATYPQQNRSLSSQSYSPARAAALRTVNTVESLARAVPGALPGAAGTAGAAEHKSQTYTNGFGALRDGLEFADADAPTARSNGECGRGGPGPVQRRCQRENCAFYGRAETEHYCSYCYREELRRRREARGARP
Procedure, shortened: as §1

[5] = target: T3, UniProt Q9P2H5
T3 sequence (whole entry): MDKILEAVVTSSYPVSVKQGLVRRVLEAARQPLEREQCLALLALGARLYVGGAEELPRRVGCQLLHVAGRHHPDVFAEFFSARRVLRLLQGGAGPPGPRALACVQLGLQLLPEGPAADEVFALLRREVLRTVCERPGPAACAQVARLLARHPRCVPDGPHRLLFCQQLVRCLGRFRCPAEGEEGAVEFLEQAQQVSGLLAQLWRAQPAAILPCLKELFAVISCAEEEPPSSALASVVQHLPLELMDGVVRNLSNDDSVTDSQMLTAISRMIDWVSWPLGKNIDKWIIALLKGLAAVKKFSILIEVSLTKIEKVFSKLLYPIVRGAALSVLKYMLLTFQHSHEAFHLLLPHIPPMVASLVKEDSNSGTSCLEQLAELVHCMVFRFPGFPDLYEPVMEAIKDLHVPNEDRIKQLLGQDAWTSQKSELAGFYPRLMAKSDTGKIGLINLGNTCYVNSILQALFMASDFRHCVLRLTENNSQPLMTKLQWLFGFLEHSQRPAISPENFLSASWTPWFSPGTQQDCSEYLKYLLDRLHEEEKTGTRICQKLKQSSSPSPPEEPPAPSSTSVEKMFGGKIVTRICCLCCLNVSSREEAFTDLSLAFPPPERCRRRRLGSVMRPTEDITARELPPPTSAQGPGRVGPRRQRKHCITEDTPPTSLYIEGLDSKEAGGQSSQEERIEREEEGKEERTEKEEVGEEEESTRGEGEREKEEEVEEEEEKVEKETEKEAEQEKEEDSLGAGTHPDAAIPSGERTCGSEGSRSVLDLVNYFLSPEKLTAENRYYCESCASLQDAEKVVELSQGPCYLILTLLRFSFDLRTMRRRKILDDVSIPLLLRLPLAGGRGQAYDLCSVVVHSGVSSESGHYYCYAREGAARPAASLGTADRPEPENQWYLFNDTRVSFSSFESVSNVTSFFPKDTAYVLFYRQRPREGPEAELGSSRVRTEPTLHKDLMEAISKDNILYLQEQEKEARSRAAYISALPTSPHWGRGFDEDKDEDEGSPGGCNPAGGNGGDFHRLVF
Procedure, shortened: as §1

[6] = target: T4, UniProt Q9UGI0
T4 sequence (whole entry): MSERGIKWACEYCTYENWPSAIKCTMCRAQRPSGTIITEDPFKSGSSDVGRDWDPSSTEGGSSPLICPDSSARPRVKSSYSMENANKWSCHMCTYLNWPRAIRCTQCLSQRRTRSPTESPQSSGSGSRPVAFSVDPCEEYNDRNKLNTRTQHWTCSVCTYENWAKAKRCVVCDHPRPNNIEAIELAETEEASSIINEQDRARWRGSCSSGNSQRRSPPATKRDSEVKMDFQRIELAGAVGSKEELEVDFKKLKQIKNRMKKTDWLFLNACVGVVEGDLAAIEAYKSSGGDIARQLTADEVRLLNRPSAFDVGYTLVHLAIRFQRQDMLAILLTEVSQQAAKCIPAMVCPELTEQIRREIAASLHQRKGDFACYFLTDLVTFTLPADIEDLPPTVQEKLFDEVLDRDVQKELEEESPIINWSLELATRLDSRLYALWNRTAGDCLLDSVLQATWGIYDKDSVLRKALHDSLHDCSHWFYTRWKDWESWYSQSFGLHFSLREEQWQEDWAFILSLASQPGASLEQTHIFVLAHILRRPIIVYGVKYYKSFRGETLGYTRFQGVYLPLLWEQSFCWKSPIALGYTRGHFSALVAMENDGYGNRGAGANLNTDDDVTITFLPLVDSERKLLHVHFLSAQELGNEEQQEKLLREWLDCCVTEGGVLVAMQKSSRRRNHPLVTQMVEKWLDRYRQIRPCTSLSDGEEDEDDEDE
Procedure, shortened: as §1

[7] = target: T5, YOD1 (UniProt Q5VVQ6)
T5 sequence (whole entry): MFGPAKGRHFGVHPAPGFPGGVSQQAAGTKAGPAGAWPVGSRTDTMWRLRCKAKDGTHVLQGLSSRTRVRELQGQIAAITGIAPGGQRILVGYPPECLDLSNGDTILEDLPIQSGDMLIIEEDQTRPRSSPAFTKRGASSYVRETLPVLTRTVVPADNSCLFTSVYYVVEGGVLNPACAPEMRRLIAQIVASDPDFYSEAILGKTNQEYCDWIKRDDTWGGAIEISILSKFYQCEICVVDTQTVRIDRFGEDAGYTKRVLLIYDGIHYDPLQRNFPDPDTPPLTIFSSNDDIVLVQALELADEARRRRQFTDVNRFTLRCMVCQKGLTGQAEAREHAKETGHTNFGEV
Procedure, shortened: as §1

Measured: log2 ratio of Biotin-Ahx-Ub-VS probe labelling

O=C(CCl)N[C@H]1CC[C@@H](CO)CC1
active: [4] -1.32
inactive: [1] -0.725 | [2] -0.788 | [3] -0.746 | [5] -0.775 | [6] -0.944 | [7] -0.784

Cc1nnc(C(NC(=O)CCl)c2ccccc2)n1C (centres undefined)
inactive: [1] 1.12 | [2] 0.68 | [3] 0.343 | [4] 0.469 | [5] 0.372 | [6] 0.693 | [7] 0.747

Cc1ccccc1C1(CNC(=O)CCl)CCOCC1
inactive: [1] 0.332 | [2] 0.00427 | [3] -0.0687 | [4] -0.333 | [5] -0.221 | [6] -0.577 | [7] -0.0207

O=C(CCl)NCCc1cccc2ccccc12
inactive: [1] 0.608 | [2] 0.159 | [3] -0.0259 | [4] -0.28 | [5] 0.0801 | [6] 0.238 | [7] 0.263

O=C(CCl)NCc1ccc(N2CCOCC2)c(F)c1
inactive: [1] 0.631 | [2] 0.16 | [3] -0.134 | [4] -0.275 | [5] -0.291 | [6] -0.051 | [7] 0.276

Cc1ccc(C)c(NC(=O)CCl)c1
inactive: [1] -0.612 | [2] -0.335 | [3] -0.41 | [4] -0.57 | [5] -0.295 | [6] -0.449 | [7] -0.599

CC(NC(=O)CCl)c1cnn(C2CC2)c1 (centres undefined)
inactive: [1] -0.607 | [2] -0.127 | [3] -0.192 | [4] -0.779 | [5] -0.0606 | [6] -0.311 | [7] -0.732

O=C(CCl)NCc1ccc(Cl)cc1
inactive: [1] 0.318 | [2] 0.0262 | [3] -0.0567 | [4] -0.395 | [5] 0.00401 | [6] -0.0432 | [7] 0.238

O=C(CCl)N(Cc1ccsc1)C1CC1
inactive: [1] -0.302 | [2] -0.0887 | [3] -0.0506 | [4] -0.101 | [5] 0.0505 | [6] -0.949 | [7] -0.0601

Cl.Cn1nc2c(c1CNC(=O)CCl)CCCC2
inactive: [1] 0.0971 | [2] 0.0528 | [3] -0.274 | [4] -0.529 | [5] -0.23 | [6] -0.319 | [7] -0.144

O=C(CCl)Nc1ccc(N2CCCC2=O)cc1
inactive: [1] -0.208 | [2] 0.297 | [3] 0.165 | [4] 0.0701 | [5] 0.00543 | [6] -0.752 | [7] 0.137

Cc1ccc(CN(C)C(=O)CCl)o1
inactive: [1] 0.383 | [2] 0.146 | [3] -0.109 | [4] -0.671 | [5] -0.321 | [6] -0.57 | [7] 0.384

O=C(CCl)N(C1=CCCCC1)C1CC1
inactive: [1] 0.309 | [2] -0.0543 | [3] -0.118 | [4] -0.435 | [5] -0.351 | [6] 0.0561 | [7] -0.0863

O=C(CCl)N1CCN2C(=O)CCC2C1 (centres undefined)
inactive: [1] 0.162 | [2] 0.195 | [3] -0.286 | [4] -0.3 | [5] -0.168 | [6] -0.382 | [7] 0.182

CC1Cc2ccccc2N1C(=O)CCl (centres undefined)
inactive: [1] -0.438 | [2] -0.254 | [3] -0.151 | [4] -0.28 | [5] -0.127 | [6] -0.604 | [7] -0.114

Cc1cccc(N2CCC(NC(=O)CCl)C2=O)c1 (centres undefined)
inactive: [1] 0.294 | [2] -0.28 | [3] -0.334 | [4] -0.961 | [5] -0.395 | [6] -0.883 | [7] -0.459

O=C(CCl)N1CCC(C(=O)N2CCCC2)CC1
inactive: [1] -0.126 | [2] -0.2 | [3] -0.068 | [4] -0.199 | [5] -0.139 | [6] 0.0373 | [7] 0.122

CNC(=O)Cn1cc(NC(=O)CCl)cn1
inactive: [1] -0.146 | [2] -0.115 | [3] -0.427 | [4] -0.553 | [5] -0.256 | [7] -0.252
active: [6] -1.09

CC(NC(=O)CCl)c1cccc2ccccc12 (centres undefined)
active: [4] -1.06
inactive: [1] 0.0439 | [2] -0.0702 | [3] -0.196 | [5] -0.463 | [6] -0.905 | [7] 0.0311

Cl.O=C(CCl)N1CCN(Cc2ccccc2)CC1
inactive: [1] -0.496 | [2] 0.0203 | [3] -0.213 | [4] -0.391 | [5] 0.0502 | [6] -0.536 | [7] -0.381

O=C(CCl)NCc1cccc(N2CCCC2=O)c1
inactive: [1] -0.0239 | [2] 0.0359 | [3] 0.0544 | [4] -0.351 | [5] 0.0802 | [6] -0.491 | [7] 0.144

O=C(CCl)NCc1ccc2c(c1)OCO2
inactive: [1] 0.0979 | [2] 0.0895 | [3] -0.281 | [4] -0.708 | [5] -0.288 | [6] -0.607 | [7] 0.157
